NS1 inh – inhibitors of influenza NS1 protein function. Potency, µM (series often up to 46.1 µM), for the others: at the highest dose activity, positive = more growth. hit rate 0.4% among 270,000; also: actives are rising curves; nearly all actives have a fitted effect of over 50% in size
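Growth recovery, yeast-based: influenza A NS1 expressed in S. cerevisiae causes slow growth, and suppressors are detected by OD600. The parent strain without NS1 is used as positive control.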
SARS PLP yeast – inhibitors of SARS-CoV papain-like protease in yeast; S. cerevisiae expressing SARS-CoV PLpro, growth rescue; Potency, µM (series often up to 32.9 µM), for inactives: at the top dose activity, positive = growth rescue, hits mostly activators; hit rate 0.19% among 330,000; also: 0% is about no effect; nearly all actives have a fitted effect of over 55% in size
RE007 growth inh – less growth of the S. pombe RE007 Vpr strain. S. pombe RE007 Vpr strain, BacTiter-Glo ATP luminescence, 24 h. Potency, µM (titrated, usually from 92.2 µM), for the others: at the highest dose activity change, negative = less growth, actives largely listed as inhibitors. hit rate 0.21% among 360,000. AID 651644; active = well fitted falling curve with a large enough effect; inconclusive = small, poorly fitted or top-dose-only effect; inactive = no such curve, though single readings can be large or run the other way; also: % is scaled to controls: 0 for no effect and ±100 for the full control effect; nearly all actives have a fitted effect of over 50% in size
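Fission yeast RE007 carrying one integrated HIV-1 vpr copy, seeded at OD 0.01 in PMG+AL medium with 23 nL pinned compound. Grown 24 h at 30 degrees; viability read by BacTiter-Glo luminescence after 5 min.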
Pf growth 48h – P. falciparum growth inhibition at 48 hours (one generation). P. falciparum luciferase growth in erythrocytes, 48 h. Potency, µM (top dose mostly 28.7 µM), for inactives: at the top dose activity change, negative = inhibition, usual class: inhibitors. hit rate 5.9% among 310,000. AID 504832; active = well fitted inhibition curve with a large enough effect; inconclusive = small, poorly fitted or top-dose-only effect, or another doubt; inactive = no such curve, though single readings can be large or run the other way; also: % is scaled to controls: 0 for no effect and ±100 for the full control effect
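Luminescence readout; reporter = integrated firefly luciferase in P. falciparum. RBC culture at 2% hematocrit, 0.1% parasitemia final, 37 C/5% CO2; decreased signal taken as growth inhibition.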
Pf growth 96h – inhibits malaria parasite growth, 96 h. P. falciparum luciferase reporter growth, 96 h. Potency, µM (titrated, usually from 28.7 µM), without a hit: at the top dose activity change, negative = inhibition, hits mostly inhibitors. hit rate 6.9% among 320,000. AID 504834; active = well fitted inhibition curve with a large enough effect; inconclusive = small, poorly fitted or top-dose-only effect, or another doubt; inactive = no such curve, though single readings can be large or run the other way; also: % is scaled to controls: 0 for no effect and ±100 for the full control effect
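Readout is luminescence from an integrated firefly luciferase in P. falciparum. Red cells, 2% hematocrit and 0.05% parasitemia final, were cultured with compound through two parasite generations (96 hours) at 37 C, 5% CO2.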
The depositor's hits bear a star; u = inconclusive; x = no result shown; ! = a repeat was not active; [ ] = another dose, or the depositor's remark. This is a sample that favours compounds with a hit; in the whole collection about 9.5% have one here. Unless noted, calls follow the shape of the full dose curve. Potency is read from the fitted curve at half-maximal effect.

SMILES | NS1 inh | SARS PLP yeast | RE007 growth inh | Pf growth 48h | Pf growth 96h
Cc1nc(N)nc(N/N=C/c2c(F)cccc2Cl)n1 | 5% | 0% | -10% | 7%[0.00184 µM] | 48%
CC(=O)OCC1CC(COC(C)=O)C(COC(C)=O)CC1COC(C)=O (configuration not stated) | x | x | 1% | x | x
CCc1ccc(CCC(=O)N2CCN(S(=O)(=O)c3sc(C(=O)O)c(C)c3C(=O)O)CC2)cc1 | x | x | -2% | x | x
Cn1c(Sc2ccc(Cl)cc2)c(C=O)c2ccccc21 | -18% | -20% | -9% | 12µM* | u
CCOC(=O)N1CCN(C(=O)c2c(Cl)cnn2C)CC1 | 0% | 0% | -17% | 5% | -9%
CCCCCCSc1cccc(-c2nc3ccc(Cl)cn3c2NCc2ccccc2)c1 | x | 0% | -2% | 7.4µM* | u
CC1CCCCC1NC(=O)CN(C)S(=O)(=O)c1ccc2c(c1)CCC(=O)N2 (configuration not stated) | 0% | -1% | -1% | -8% | u
CCOc1cc(/C=C2\SC(=N)N(c3nonc3N)C2=O)ccc1OCCN1CCOCC1 | -5% | 1% | -4% | 1.3µM* | u
CCc1ccc(CN2CCC(Oc3ccc(C(=O)N4CCCCC4)cc3)CC2)cc1 | -23% | -6% | -13% | -29% | u
CC(C)Oc1ccc(F)cc1-c1cc(C(=O)Nc2ccc(C(C)(C)C)cc2)[nH]n1 | x | x | -17%[18.4 µM] | x | x
CCOc1cc(S(=O)(=O)NCc2ccncc2)ccc1Cl | 1% | 0% | -2% | -41%[5.75 µM] | 15%
COc1cccc(-n2c(C)c3c(OC)cccc(=O)c3c2C)c1 | u | 2% | 15% | 4.1µM* | u
COC(=O)c1c(NC(=O)c2c(C)noc2C)sc2c1CCCCCC2 | 6% | 3% | x | 7% | 0%
Cc1ccc(NC(=O)C2CCCN(S(=O)(=O)c3c(C)noc3C)C2)c(Br)c1 (configuration not stated) | 11% | 3% | 4% | -4% | 5.9µM*
O=C1C=C(c2ccccc2Oc2ccccc2)C[C@@H](c2ccc(F)cc2)C1 | x | x | 0% | x | x
CC(Oc1ccc(Br)cc1)C(=O)N1CCc2ccccc21 (configuration not stated) | 5% | 3% | 2% | 1.5µM* | 22%
C=CCc1cccc(/C=C/c2cc(=O)c3ccccc3[nH]2)c1O | 9% | u | 4% | 0.13µM* | 0%
CN(C)CC(C)(C)CNC(=O)CC1C(=O)NCCN1Cc1ccc(-c2ccccc2)cc1 (configuration not stated) | 7% | 3% | -9% | -7% | 10%
Oc1ccc(CNc2cccc(F)c2F)c2cccnc12 | x | 2% | x | 10µM* | u
COc1ccc(CN(C(=O)c2nsc(Cl)c2Cl)C(C(=O)NC2CCCC2)c2ccc(C)cc2)cc1 (configuration not stated) | 15% | -37% | 10% | u | 10µM*
C[C@H](NC(=O)c1nc[nH]c1C(=O)NCc1ccc(CNC(=O)OC(C)(C)C)cc1)c1ccccc1 | x | -1% | 6% | 10µM* | u
N#Cc1nc(-c2ccc(OCc3ccccc3Cl)cc2)oc1NCCCn1ccnc1 | -180% | 1% | x | 1.7µM* | 21%
CC(C)(C)c1cc(NC(=O)C2(C)CCN2C(=O)C2(c3ccccc3)CC2)no1 (configuration not stated) | x | x | -1% | x | x
CCOc1ccccc1NC(=S)NC(=O)C1CC1 | -18% | 18% | 13% | 5.2µM* | u
CCN1C(=O)c2ccccc2S(=O)(=O)c2ccc(C(=O)NCCCN(CC(C)C)CC(C)C)cc21 | -7% | 0% | -23% | -27%[0.00184 µM] | 25%
SMILES | NS1 inh | SARS PLP yeast | RE007 growth inh | Pf growth 48h | Pf growth 96h
COc1ccc2c(c1)CC/C(=C/c1cc(OC)c(OC)c(OC)c1)C2=O | x | -23% | 10% | u | 15µM*
O=C(CCl)NCc1cc(-c2ccc(Cl)cc2)no1 | x | 0% | 8% | 2.1µM* | 2.9µM*
CN(CC(=O)NCc1ccc(Cl)cc1)S(=O)(=O)c1cccc2nsnc12 | -11% | -4% | 7% | 20% | u
Cc1cccc(N2CCN(C(=O)c3cc(S(=O)(=O)N4CCOCC4)cn3C)CC2)c1C | -21% | -3% | -17% | u | u
COc1ccc2c(c1)C1(C)CC(C)(C)N2C(=O)N1c1ccccc1 (configuration not stated) | 14% | -13% | 0% | u | 10µM*
C=CC[n+]1ccc(/C=C2\C=Cc3cc(C)ccc3N2CC)c2ccccc21 | x | -39% | 32µM* | u | -24%
CCN(CC)S(=O)(=O)c1ccc(NC(=O)c2ccc(N3CCCC3=O)cc2)cc1 | x | -1% | -2% | x | x
Cc1nn(C)c(C)c1N=Cc1c(O)ccc2ccccc12 | -72% | -4% | -11% | x | 8.3µM*
O=c1c2c(-c3ccccc3)csc2nc2c3ccccc3c(NCCN3CCOCC3)nn12 | x | 18% | -12% | 3.3µM* | 1.2µM*
COc1cc(OC)cc(C(=O)N[C@H](C(=O)OCC(=O)N2CCN(S(=O)(=O)c3ccc(C)cc3)CC2)C(C)C)c1 | x | x | 3% | x | x
Cc1ccccc1OCC(=O)NS(=O)(=O)c1ccc(Cl)cc1 | -23% | -2% | 0% | -10% | 5.2µM*
COC(=O)C1=C(C)N(Cc2ccccc2)C(=NCCc2ccccn2)N[C@H]1c1cccc(F)c1 | 1% | u | -3% | 12µM* | 8.3µM*
N#Cc1ncc(-c2ccc3c(c2)OCCOCCOCCOCCO3)nc1C#N | -4% | 24% | 6% | u | 12µM*
CN(C(=O)C1CCCO1)C1CCS(=O)(=O)C1 (configuration not stated) | x | -1% | 5% | 25% | 1%
COc1ccc(NC(=O)C2CC(=O)N/C(=N/N=C/c3ccccc3)S2)cc1 (configuration not stated) | 5% | 2% | 9% | 5% | 11%
COCCCN1CC(=O)N2C(c3ccccc3)c3[nH]c4ccccc4c3C[C@H]2C1=O (some centres not stated) | -8% | 2% | 4% | x | u
COc1ccc(Nc2ncnc3scc(-c4ccc(OC)cc4)c23)cc1 | u | 5% | -4% | -17% | 9.3µM*
CCCS(=O)(=O)c1c(S(=O)(=O)CCC)c2cnccn2c1C(=O)c1ccc(CC)cc1 | 4% | 6% | 18% | 3.3µM* | x
CSCCC(=O)N(C)CC1CCN(CCc2cccc(C(F)(F)F)c2)CC1 | 7% | 0% | -10% | 8% | 4.1µM*

Compound activity: PubChem, National Center for Advancing Translational Sciences (NCATS)
